Compound activity deposited in PubChem by National Center for Advancing Translational Sciences (NCATS).
Compounds with a hit are over-represented: about 3% of the library has one in this group of screens.
TSG101-PTAP inh: qHTS Assay for Iinhibitors of HIV-1 Budding by Blocking the Interaction of PTAP/TSG101 | Tumor susceptibility gene 101 protein (Homo sapiens), Q99816 | 340,000 tested, under 10 active | Potency, µM (series often up to 115 µM), most hits filed as inhibitors | AID 493005, 2010 | Fluorescence polarization, FITC-PTAP peptide / Tsg101 binding; active = well fitted inhibition curve with a large enough effect in the main read-out, with a control signal flat, not every such curve was filed as active; inconclusive = small, poorly fitted or top-dose-only effect, or effect the other way, or a change in a side signal; inactive = no such curve, though single readings can be large or run the other way
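Fluorescence polarization binding of Tsg101 binding domain (10 uM final) to FITC-labeled PTAP peptide (50 nM final) in HEPES pH 7.5 buffer with NaCl, Tween 20, EDTA, TCEP. Compounds added before peptide; binding 20 min at RT.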
VDR inhibitor: Inhibitors of the vitamin D receptor (VDR): qHTS. VDR-SRC2-3 peptide fluorescence polarization, 2 h. Potency, µM, most hits filed as inhibitors. actives 0.93% (n = 400,000)
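Fluorescence polarization assay measuring small-molecule disruption of VDR binding to the coregulator peptide SRC2-3. Compounds were pin-transferred (23 nl) into the reagent mix and incubated 2 h at room temperature before reading.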
KAT2A inh: qHTS Assay for Inhibitors of GCN5L2 | Histone acetyltransferase KAT2A (Homo sapiens), Q92830 | GCN5L2 HAT assay, ThioGlo1 CoA-SH fluorescence | Potency, µM (series often up to 58.9 µM), hits mostly inhibitors | actives 0.21% (n = 390,000) | AID 504327, 2011
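GCN5L2 (20nM final) in 50mM HEPES, 0.1mM EDTA pH 7.5, 0.01% Tween-20 was preincubated 15 min at room temperature with compound, then given ThioGlo1 (50uM), H3(1-25) peptide (75uM) and acetyl-CoA (70uM); CoA-thiol fluorescence (Ex340/Em540) was read at 0 and 20 min.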
PLK1 PBD block: qHTS for Inhibitors of PLK1-PDB (polo-like kinase 1 - polo-box domain): Primary Screen. Plk1 PBD binding of FITC phosphopeptide, fluorescence polarization. Potency, µM, most hits filed as inhibitors. AID 720504, 2013. actives 2.8% (n = 360,000); note: series mostly up to about 57 µM; nearly all actives have a fitted effect of over 65% in size
Target sequence (P53350 whole entry, looked up, the tested form may be a part): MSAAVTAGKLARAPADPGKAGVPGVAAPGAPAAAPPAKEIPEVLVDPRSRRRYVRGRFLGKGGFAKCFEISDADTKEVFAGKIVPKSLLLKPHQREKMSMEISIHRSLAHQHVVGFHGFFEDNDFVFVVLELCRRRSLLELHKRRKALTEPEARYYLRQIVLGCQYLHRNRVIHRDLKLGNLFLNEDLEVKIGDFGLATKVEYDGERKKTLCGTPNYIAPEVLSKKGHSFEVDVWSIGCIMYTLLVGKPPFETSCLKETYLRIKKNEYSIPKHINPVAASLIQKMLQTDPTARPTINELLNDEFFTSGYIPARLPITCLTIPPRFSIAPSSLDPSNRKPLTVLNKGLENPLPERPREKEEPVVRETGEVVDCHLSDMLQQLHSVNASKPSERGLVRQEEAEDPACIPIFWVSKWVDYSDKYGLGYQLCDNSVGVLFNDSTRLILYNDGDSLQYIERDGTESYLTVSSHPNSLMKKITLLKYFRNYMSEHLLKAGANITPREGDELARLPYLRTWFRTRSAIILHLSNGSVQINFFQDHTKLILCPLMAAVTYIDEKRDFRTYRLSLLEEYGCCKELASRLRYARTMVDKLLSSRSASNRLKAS
USP1-UAF1 inh: Inhibitors of USP1/UAF1: Primary Screen; Ubiquitin carboxyl-terminal hydrolase 1 (Homo sapiens), O94782; actives 0.23% (n = 390,000); recombinant USP1/UAF1, Ub-Rhodamine cleavage fluorescence; Potency, µM (series often up to 57.1 µM), hits mostly inhibitors; AID 743255, 2014; note: nearly all actives have a fitted effect of over 60% in size
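1 nM enzyme complex + cpd, 15 min RT; start with Ub-Rho 150nM final; kinetic fluorescence ex 480/em 540, 6 reads q60 s. Buffer 50mM HEPES pH 7.8, 0.5mM EDTA, 0.1 mg/ml BSA, 1mM TCEP, 0.01% Tween-20.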
A number is an active result; n = inactive; u = inconclusive; x = no result given. Unless noted, calls come from the whole dose curve; as a rule, active = well fitted curve in the direction sought with a large enough effect; inconclusive = small, poorly fitted or top-dose-only effect, or another doubt; inactive = no such curve, though single readings can be large; an effect the other way counts as inactive or inconclusive.

SMILES	TSG101-PTAP inh	VDR inhibitor	KAT2A inh	PLK1 PBD block	USP1-UAF1 inh
O=S(=O)(c1ccc(OC(F)(F)F)cc1)N1CCN(c2nc(-c3ccccc3)nc3ccccc23)CC1	x	n	x	x	x
O=C(Nc1c(C(=O)Nc2ccccc2)cnn1-c1ccccc1)c1ccco1	n	n	n	n	n
Cc1cc(=O)n(CC(=O)N2CCN(c3ccccc3F)CC2)c2c1c(C)nn2C	x	n	n	x	u
Cc1cc(C)cc(NC(=S)/C(=C(\[O-])c2ccc(Cl)cc2Cl)[n+]2ccccc2)c1	n	n	n	30µM	n
COc1ccc2c(c1)OC/C(=C/c1ccc(O)c(O)c1)C2=O	x	u	n	x	x
Cc1cccc(CC(=O)N2CC(=O)Nc3ccc(C)cc3C2c2ccc(F)cc2)c1 (stereo unspecified)	x	n	n	x	n
Nc1nc(SCc2ccccc2Cl)ns1	n	n	n	30µM	n
Oc1c(C(c2ccccc2Cl)N2CCCC2)ccc2cccnc12 (stereo unspecified)	n	u	n	7.5µM	n
O=C1ON=C(c2cccc([N+](=O)[O-])c2)/C1=C/c1ccc(O)cc1	n	u	n	1.5µM	n
S=C(NCc1ccccc1)NCc1cccc(Cl)c1	n	n	n	n	n
Cc1cc[n+](-c2[nH]c(=O)sc2/C=N/N=C(\[O-])c2ccccc2)cc1C	u	n	n	24µM	u
O=C(O)CSc1c2ccccc2cc2ccccc12	u	71µM	n	27µM	n
Cc1[nH][nH]c(=O)c1C(c1ccc(-c2ccc(Cl)c(Cl)c2)o1)c1c(C)[nH][nH]c1=O	n	79.4µM	n	15µM	u
COc1ccc(-c2nc3sc(CCNC(=O)c4cc(OC)c(OC)c(OC)c4)c(C)n3n2)cc1	x	n	n	x	n
COc1ccc(NCc2cc3cc4c(cc3n(CC(=O)Nc3ccc(F)cc3F)c2=O)OCO4)cc1	x	n	n	x	u
Nc1ncc(Br)cc1S(=O)(=O)NCCC(=O)NCc1ccc(F)cc1	n	n	n	n	n
Cc1ccc2nc(-c3cccc(S(=O)(=O)N4CC(C)OC(C)C4)c3)cn2c1 (stereo unspecified)	n	n	n	19µM	u
CCOC(=O)c1c(NC(=O)c2cc(CC)on2)sc(C)c1C	x	79.4µM	n	x	u
CN(C1CCCCC1)S(=O)(=O)c1ccc(C(=O)Nc2sc3c(c2C(N)=O)CC(C)(C)NC3(C)C)cc1	n	n	n	34µM	n
CCc1ccc(Nc2nc(N3CCOCC3)nc(N3CCOCC3)n2)cc1	n	n	n	n	n
Cc1ccc(N(Cc2cc3cccc(C)c3[nH]c2=O)S(=O)(=O)c2ccccc2)c(C)c1	n	u	n	15µM	n
Oc1c(C=C2N=c3ccccc3=N2)sc(=S)n1-c1ccccc1	n	n	n	n	n
NC(=O)CSc1nnc(Cc2ccc3c(c2)OCO3)n1C1CCCCC1	n	n	n	27µM	n
COc1cccc(C(c2c(C)[nH]n(-c3ccccc3)c2=O)c2c(C)[nH]n(-c3ccccc3)c2=O)c1OC	n	u	n	12µM	n
CCOC(=O)c1c(-c2ccc(-c3ccccc3)cc2)csc1NC(=O)C1C2CCC(O2)C1C(=O)O (stereo unspecified)	n	n	n	11µM	n
SMILES	TSG101-PTAP inh	VDR inhibitor	KAT2A inh	PLK1 PBD block	USP1-UAF1 inh
Fc1cccc(Cl)c1CNc1n[nH]c(-c2ccco2)n1	x	n	n	x	u
CC1=C(CCC(=O)O)c2cc3nc(cc4[nH]c(cc5[nH]c(cc1n2)c(C)c5C(C)O)c(C)c4C(C)O)C(C)=C3CCC(=O)O (stereo unspecified)	x	18µM	n	x	x
Cc1cccc(NC(=O)CSc2nc3sc(C)cc3c(=O)n2C)c1	n	n	x	26.7µM	n
CCOc1ccc(/C=N/OCC(=O)NCc2ccco2)cc1	n	u	n	15µM	n
Cn1c(CCC(=O)O)nc2cc(S(=O)(=O)N3CCCCC3)ccc21	n	u	n	27µM	n
CCNc1ncc2nc(CCc3ccccc3)c(=O)n(Cc3ccc(F)cc3)c2n1	x	n	n	x	x
COc1ccc(-n2nc(C(=O)NCCCN3CCOCC3)c3ccccc3c2=O)c(OC)c1	n	u	n	21.2µM	n
CCC(C)NC(=O)c1cccc(OCc2c(C)noc2C)c1 (stereo unspecified)	n	n	n	n	n
O=C(NCC#CCOCc1ccccc1)c1ccccc1	x	n	n	27µM	n
CC(=O)Nc1cccc(C(=O)/C=C/c2ccc(N(C)C)cc2)c1	u	n	n	n	5.6µM
COc1ccc(S(=O)(=O)N2CCCN(CC(=O)Nc3ccc(OC)cc3OC)CC2)cc1	x	n	n	x	n
Clc1ccc(-c2nc3ccncc3[nH]2)cc1	n	n	n	8.4µM	n
COc1ccc(CNC(=O)COC(=O)c2ccc(OCc3c(C)noc3C)cc2)cc1OC	n	u	n	29.9µM	n
Cc1ccc(S(=O)(=O)c2ccc([N+](=O)[O-])o2)cc1	n	45µM	x	0.84µM	n
NC(=O)c1ccc2c(c1)S(=O)(=O)c1ccccc1C2=O	n	n	n	n	n
N#C/C(=C\c1c(Oc2ccc(Br)cc2)nc2ccccn2c1=O)c1nc2ccccc2s1	x	40µM	n	x	n
O=C(COC(=O)C(Cc1ccccc1)NC(=O)c1ccc(Cl)cc1)c1ccc(Cl)cc1 (stereo unspecified)	n	n	n	11µM	u
Cc1ccc(CCNC(=O)c2c[nH]c3ccc(S(=O)(=O)Nc4cccc(C(F)(F)F)c4)cc3c2=O)cc1	x	n	n	x	n
Cc1nnc(SCC(=O)NC2CCCCC2)[nH]c1=O	n	n	n	n	n
O=C1Nc2ccccc2C1(O)C/C(=N/O)c1ccccc1 (stereo unspecified)	n	u	n	27µM	n
CNS(=O)(=O)c1cn(CC(=O)NCc2ccc(OC)cc2)cc1S(=O)(=O)NC	n	n	n	n	n
O=[N+]([O-])c1ccc(S(=O)(=O)NN=Cc2ccc(Cl)c(Cl)c2)cc1	n	50.1µM	x	10.6µM	n
N#Cc1c(C(F)(F)F)cc(=O)n2c1[nH]c1ccccc12	n	n	n	21.2µM	n
COc1ccc(C(=O)CCN2CCN(c3ccccc3F)CC2)cc1	n	22µM	n	11µM	n
COc1ccccc1C(=O)NC(=O)COC(=O)c1cnccn1	x	x	x	n	n
COCC(C)OC(=O)/C(C#N)=C\c1coc2ccc(C)cc2c1=O (stereo unspecified)	n	u	n	11µM	u
Cc1ccc(NC(=S)NCC2CCN(C(C)c3ccccc3)C2)cc1 (stereo unspecified)	n	n	n	u	n
